The record followed here is PubChem BioAssay.

Values joined by “and” are separate entries in the source; they are usually repeats but may differ in a detail not shown here. Identical values can stand only once. Active and inactive are the calls of the source.

The subject of test [1] is Human papillomavirus type 1a protein E7 (residues 44-93). The test is described as follows: HPV1a E7 fragment binders on microarrays, primary screen, biochemical, small-molecule microarray, residues 44-93, 635 nm fluorescence (AID 1108).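 Note: E7 fragment applied at 1 µg/mL in TBST for 1 h at 4 C; score combines spot fluorescence with its signal to noise ratio.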 Particulars: small-molecule microarray binding, fluorescence 635 nm; higher = more signal.
The nature of test [2]: modulators of HCV replicon luciferase signal, primary screen, HCV replication inhibitor project, Huh7 cells, luciferase reporter (AID 1109).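 Note: huh7 hepatoma cells harbouring a luciferase neomycin HCV replicon reporter; luciferase luminescence as measure of HCV replicon replication; test concentration not given here.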 The conditions noted are these: 48 h, higher = more signal. Background: In antiviral work, replicon cells carry a viral genome segment that copies itself.
In test [3] the target is Left-right determination factor 2 (Homo sapiens) (UniProt O00292). Put plainly: LEFTY2 binders on small-molecule microarrays, primary screen, biochemical, small-molecule microarray, 635 nm fluorescence scan (AID 1110). The conditions noted are these: LEFTY2 binding, higher = more signal.
Left-right determination factor 2 (Homo sapiens), sequence (O00292 whole entry, looked up): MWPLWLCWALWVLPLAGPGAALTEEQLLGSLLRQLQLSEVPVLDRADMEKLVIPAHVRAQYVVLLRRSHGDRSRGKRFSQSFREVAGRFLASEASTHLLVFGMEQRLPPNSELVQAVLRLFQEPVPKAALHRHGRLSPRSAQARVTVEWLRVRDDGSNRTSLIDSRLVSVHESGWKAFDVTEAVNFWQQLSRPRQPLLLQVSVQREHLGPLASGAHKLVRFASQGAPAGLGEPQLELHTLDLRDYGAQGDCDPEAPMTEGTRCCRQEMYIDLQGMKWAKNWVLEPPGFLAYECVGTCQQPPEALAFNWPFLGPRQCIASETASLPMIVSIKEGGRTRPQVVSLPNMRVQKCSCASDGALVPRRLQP
The target of test [4] is Calmodulin-1 (Homo sapiens) (UniProt P0DP23). Put plainly: CALM1 binders on microarrays, EGTA buffer, profiling panel, biochemical, small-molecule microarray, Cy5-labelled CALM1 (AID 1111).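 Note: labelled calmodulin applied in Tris saline Tween buffer holding calcium plus EGTA and DTT.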 The conditions noted are these: Cy5-CALM1 binding fluorescence, higher = more signal.
Test [5] shares this target. Put plainly: calcium-bound CALM1 binders on microarrays, profiling panel, artefact control for SMM control-protein annotation, biochemical, small-molecule microarray, Cy5-labelled CALM1, plus calcium (AID 1112).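 Note: score merges spot fluorescence with signal to noise from triplicate slides.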 Particulars: Cy5-CALM1 binding fluorescence, higher = more signal.
Test [6] is described as follows: small-molecule microarray binders of probe aWnt5a, primary screen, biochemical, biotinylated probe, 635/667 nm fluorescence (AID 1113).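 Note: score merges 667 nm fluorescence intensity with signal-to-noise per printed feature.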 Particulars: higher = more signal; small-molecule microarray, probe aWnt5a, fluorescence unless noted.
Test [7] in a line: small-molecule microarray binders of probe aShh, primary screen, biochemical, biotinylated probe, 635/667 nm fluorescence (AID 1114).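 Note: probe is biotin-labelled aShh protein from a stem cell growth factor screen; measures binding of labelled protein to compounds printed on the slide; score merges feature fluorescence at 667 nm with signal-to-noise.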 Particulars: higher = more signal; small-molecule microarray, probe aShh, fluorescence unless noted.
A short description of test [8]: small-molecule microarray binders of probe aNog, primary screen, biochemical, biotinylated probe, 635/667 nm fluorescence (AID 1115).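 Note: probe is biotinylated aNog protein used at 0.15 µg/mL for 1 h at 4 C; z-score combines 667 nm fluorescence of each spot with its signal to noise.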 The conditions noted are these: higher = more signal; small-molecule microarray, probe aNog, fluorescence unless noted.
Test [9] has as its target Torsin-1A-interacting protein 1 (Homo sapiens) (UniProt Q5JTV8). Put plainly: LAP1 binders from COS7 cell lysate, primary screen, small-molecule microarray, 635/667 nm fluorescence (AID 1116). The conditions noted are these: COS7-hLAP1 lysate binding, 635 nm fluorescence, higher = more signal.
The target in test [10] is Alpha-bungarotoxin (Bungarus multicinctus) (UniProt P60615). The test is described as follows: alpha-bungarotoxin binders on microarray, profiling panel, artefact control for SMM control protein annotation, biochemical, small-molecule microarray, Alexa647 label, 635/667 nm fluorescence (AID 1117). Particulars: alpha-BTX-A647 binding fluorescence, higher = more signal.
Alpha-bungarotoxin (Bungarus multicinctus), sequence (P60615 whole entry, looked up): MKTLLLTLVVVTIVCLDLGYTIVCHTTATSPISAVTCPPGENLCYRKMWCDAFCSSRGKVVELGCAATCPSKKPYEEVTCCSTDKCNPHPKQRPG
Test [11] addresses Albumin (Bos taurus) (UniProt P02769). The test is described as follows: bovine serum albumin binders on microarray, profiling panel, artefact control for SMM control protein annotation, biochemical, small-molecule microarray, Alexa647 label, 635/667 nm fluorescence (AID 1118).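 Note: score merges 667 nm emission intensity and signal-to-noise per printed compound spot.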 Particulars: BSA-A647 binding, fluorescence 635 nm, higher = more signal.
Test [12] can be described thus: small-molecule microarray binders of probe aXIP, primary screen, biochemical, NeuroSMM set, 635/667 nm fluorescence (AID 1119).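 Note: probe is the protein aXip251-270 applied at 1 µg/mL to compound-printed slides; binding of probe to printed compounds measured as 667 nm fluorescence plus signal to noise.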 The conditions noted are these: higher = more signal, called active from +8 up or from −8 down unless noted.
Test [13] in a line: small-molecule binders of probe aNOTCH3, primary screen, biochemical, small-molecule microarray, 635/667 nm fluorescence (AID 1120).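 Note: probe is a biotin-tagged antibody raised against NOTCH3 rather than NOTCH3 protein; score merges spot fluorescence near 667 nm with spot signal to noise.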 Particulars: higher = more signal; small-molecule microarray, probe aNOTCH3, fluorescence unless noted.
Test [14] in a line: small-molecule binders of probe aNOTCH2, primary screen, biochemical, small-molecule microarray, 635/667 nm fluorescence (AID 1121).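 Note: score merges feature fluorescence read at 667 nm with its signal to noise.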 Particulars: higher = more signal; small-molecule microarray, probe aNOTCH2, fluorescence unless noted.
In test [15] the target is Carbonic anhydrase 2 (Homo sapiens) (UniProt P00918). Put plainly: CAII small-molecule binders, profiling panel, biochemical, small-molecule microarray, Alexa647-labelled CAII (AID 1122). Particulars: CAII-A647 binding fluorescence, higher = more signal.
Test [16] in a line: COS7 lysate on small-molecule microarray, probe aHis, 635 nm (AID 1123).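 Note: z-score combines 667nm fluorescence intensity with signal-to-noise per printed compound spot.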 Particulars: higher = more signal; small-molecule microarray, COS7 cell lysate, probe aHis, fluorescence unless noted.
Test [17] in a line: compound binding in COS7 lysate, probe aLAP1, primary screen, cell lysate, small-molecule microarray (AID 1124).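 Note: lysate comes from COS7 cells expressing LAP1 and is applied at 0.3 µg/mL; score merges spot fluorescence near 667 nm with signal-to-noise over triplicate slides.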 The conditions noted are these: higher = more signal; small-molecule microarray, COS7 cell lysate, probe aLAP1, fluorescence unless noted.
The subject of test [18] is Sam68 (KHDRBS1). Put plainly: Sam68 small-molecule binders, primary screen, biochemical, small-molecule microarray, 635 nm fluorescence (AID 1125).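 Note: score merges 667 nm channel intensity with signal to noise over triplicate slides.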 The conditions noted are these: small-molecule microarray binding, higher = more signal.
Test [19] concerns Chordin-like protein 2 (CHRDL2). Put plainly: CHRDL2 small-molecule binders, primary screen, biochemical, small-molecule microarray, 635 nm fluorescence (AID 1126).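 Note: printed compound slides probed with Chrdl2 protein at 4 µg/mL for 1 h at 4 C; score merges 667 nm emission intensity with signal to noise over three replicate slides.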 Particulars: small-molecule microarray binding, fluorescence 635 nm; higher = more signal.
For test [20], the target named is Concanavalin-A (Canavalia ensiformis) (UniProt P02866). The test is described as follows: ConA small-molecule binders, primary screen, artefact control for SMM control protein annotation, biochemical, small-molecule microarray, Alexa647 label, 635 nm (AID 1127).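 Note: z combines 667 nm emission intensity with signal-to-noise across three replicate slides.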 The conditions noted are these: ConA-A647 binding fluorescence, higher = more signal.
Concanavalin-A (Canavalia ensiformis), sequence (P02866 whole entry, looked up): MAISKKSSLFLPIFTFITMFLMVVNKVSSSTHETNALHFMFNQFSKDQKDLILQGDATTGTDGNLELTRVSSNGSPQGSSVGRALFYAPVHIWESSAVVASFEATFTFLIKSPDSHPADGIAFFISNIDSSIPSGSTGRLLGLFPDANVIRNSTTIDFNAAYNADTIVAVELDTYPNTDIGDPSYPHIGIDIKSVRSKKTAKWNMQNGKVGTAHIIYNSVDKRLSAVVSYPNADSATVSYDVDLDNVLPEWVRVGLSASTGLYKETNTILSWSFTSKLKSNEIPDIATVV

Torsin-1A-interacting protein 1 (Homo sapiens), sequence (Q5JTV8 whole entry, looked up): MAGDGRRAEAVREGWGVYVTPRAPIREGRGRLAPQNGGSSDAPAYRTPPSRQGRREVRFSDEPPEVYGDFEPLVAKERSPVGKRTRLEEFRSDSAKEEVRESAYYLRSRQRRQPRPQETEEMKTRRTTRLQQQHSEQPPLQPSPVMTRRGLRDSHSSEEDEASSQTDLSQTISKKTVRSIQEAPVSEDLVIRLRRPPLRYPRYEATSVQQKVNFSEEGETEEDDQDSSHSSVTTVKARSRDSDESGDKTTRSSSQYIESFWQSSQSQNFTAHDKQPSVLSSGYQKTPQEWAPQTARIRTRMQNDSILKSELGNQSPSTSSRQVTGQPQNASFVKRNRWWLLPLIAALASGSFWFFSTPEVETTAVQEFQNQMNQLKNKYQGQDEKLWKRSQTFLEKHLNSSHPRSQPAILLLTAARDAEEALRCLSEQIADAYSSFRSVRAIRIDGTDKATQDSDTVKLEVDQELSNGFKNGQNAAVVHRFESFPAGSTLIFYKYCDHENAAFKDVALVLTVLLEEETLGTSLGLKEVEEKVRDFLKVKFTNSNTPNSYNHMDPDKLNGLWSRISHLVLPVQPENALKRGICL
Albumin (Bos taurus), sequence (P02769 whole entry, looked up): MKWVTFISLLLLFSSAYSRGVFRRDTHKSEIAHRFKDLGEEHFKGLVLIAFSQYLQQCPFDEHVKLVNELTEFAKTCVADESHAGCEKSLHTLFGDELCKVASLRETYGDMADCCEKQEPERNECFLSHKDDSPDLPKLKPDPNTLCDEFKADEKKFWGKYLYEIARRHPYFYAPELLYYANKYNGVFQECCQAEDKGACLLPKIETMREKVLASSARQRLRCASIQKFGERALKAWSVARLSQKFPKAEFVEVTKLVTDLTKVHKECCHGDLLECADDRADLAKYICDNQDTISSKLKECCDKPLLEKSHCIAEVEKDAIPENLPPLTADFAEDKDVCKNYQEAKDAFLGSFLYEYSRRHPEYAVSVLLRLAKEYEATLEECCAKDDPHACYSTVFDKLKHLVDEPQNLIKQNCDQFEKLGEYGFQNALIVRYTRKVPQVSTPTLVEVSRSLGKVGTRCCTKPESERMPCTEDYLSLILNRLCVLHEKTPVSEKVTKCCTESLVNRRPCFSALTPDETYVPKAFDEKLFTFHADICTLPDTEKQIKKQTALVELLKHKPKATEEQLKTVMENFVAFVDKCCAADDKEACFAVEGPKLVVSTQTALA

Take `COC(=O)[C@@]1(Cc2ccc(F)cc2)[C@H]2c3cc(C(=O)N(C)C)[nH]c3C[C@H]2CN1C(=O)c1ccccc1`: the composite z-score in test [1] was 0.717; in test [3], -0.193; in [4] it was 0.366; in [5] it was -0.0836; in test [6], 0.0151 [setting not given]; in test [7] it was -0.343 [setting not given]. In addition, the composite z-score was 0.519 [setting not given] in test [8]; 0.125 in test [9]; 0.125 in test [10]; 0.659 in test [11]; -0.0414 [setting not given] in [13]; -0.0763 [setting not given] in test [14]. Moreover, the composite z-score was 0.777 in [15]; 0.694 [setting not given] in test [16]; 0.18 [setting not given] in test [17]; 0.361 in test [18]; -0.268 in test [19]; 0.419 in test [20]. Further, in test [2], the z-score was -0.0885. Further, the composite Z-score in [12] was 0.495 [setting not given] (inactive).
`COC(=O)[C@H]1[C@@H](O)[C@@]2(O)c3c(OC)cc(OC)cc3O[C@@]2(c2ccc(OC)cc2)[C@@H]1c1ccccc1`: the composite z-score was 0.828 in test [1]; 0.473 in test [3]; 0.371 in test [4]; -0.402 in test [5]; -0.0606 in test [6]; 0.0684 in test [7]. The composite z-score is 0.117 in [8]; 0.537 in test [9]; 0.611 in test [10]; 0.0007 in [11]; -0.101 in test [13]; -0.0439 in test [14]. In addition, the composite z-score in [15] was -0.0268; in [16], 0.309; in [17], 0.413; in test [18], 0.34; in test [19], 0.671; in test [20] it was 0.37. In addition, in test [2], the z-score is 1.91. In test [12], the composite Z-score is -0.619 (inactive).
Turning to `CCc1cc2c(nc1CC)CCN(CCC(C)=NOC)C2`, the composite z-score was 0.711 in test [1]; 0.802 in test [3]; -0.47 in [4]; 0.107 in test [5]; 0.0375 in [6]; -0.117 in test [7]. Also, the composite z-score is -0.148 in test [8]; 1 in test [9]; -0.0978 in [10]; 0.802 in [11]; 0.256 in test [13]; -0.0028 in test [14]. Also, the composite z-score is 0.639 in [15]; 0.45 in test [16]; 1.21 in [17]; 0.92 in [18]; 0.639 in test [19]; -0.426 in test [20]. In addition, the z-score in [2] is -1.06. The composite Z-score in test [12] is 0.154 (inactive).
For `C=C1C=C(Br)C2(OCCCO2)[C@H]2OC12` (stereo partly specified), the composite z-score in [10] was -0.206.
Turning to `COC(=O)NCC=Cc1nc(CCC=CC(=O)O[C@H]2CC3CC(=O)O[C@@H](C=CCC(C)C)C[C@@H]4CC[C@H](C)[C@@H](C[C@@H](OC)C[C@H](C2)O3)O4)co1`, the composite z-score was -1.78 in [1]; -0.107 in [3]; -0.421 in [4]; -0.409 in test [5]; -0.179 in [6]; -0.345 in [7]. The composite z-score was -0.0784 in test [8]; 0.231 in test [9]; -0.684 in test [10]; -0.27 in test [11]; -0.095 in test [13]; -0.14 in test [14]. The composite z-score in [15] was -0.303; in test [16], -0.263; in [17], 0.411; in test [18], -1.03; in test [19] it was -0.647; in test [20], -1.63. For the same compound, the z-score in [2] was -3.46. The composite Z-score in test [12] was 0.0506 (inactive).
As for `CC1N(P(=O)(c2ccccc2)c2ccccc2)CC(O)(c2ccccc2)CC12CC2` (stereo unspecified), the composite z-score is 1.36 and 0.0155 in test [1]; -1.22 and 0.326 in [3]; -0.0346 and 1.63 in test [4]; 0.595 and 1.02 in test [5]; 0.151 and -0.131 in [6]; 0.535 and 0.377 in test [7]. Also, the composite z-score in test [8] was 0.915 and 1.68; in test [9], 1.23 and 1.28; in test [10] it was -0.914 and -0.0679; in test [11] it was 0.728 and 0.608; in test [13], -0.136 and 0.15; in [14] it was 0.148 and 0.256. The composite z-score was 0.596 and 0.631 in test [15]; 3.25 and 2.52 in [16]; 0.934 and 0.881 in [17]; 0.723 and -0.577 in test [18]; -0.665 and -0.801 in test [19]; -0.358 and -0.0278 in test [20]. For the same compound, the z-score in [2] is -0.421 and -1.5. In [12], the composite Z-score was 0.311 (inactive) and 0.617 (inactive).
In the case of `CN1CCc2nc(CO)c(CO)cc2C1`, the composite z-score in test [1] is 0.22; in test [3], 0.357; in [4], -0.192; in test [5], -0.657; in [6], -0.117; in [7], -0.138. The composite z-score in [8] is -0.104; in test [9], -0.115; in test [10], -0.0299; in test [11], 0.372; in [13], 0.133; in [14], -0.115. In addition, the composite z-score was 0.2 in test [15]; 0.121 in test [16]; -0.13 in test [17]; 0.132 in [18]; 0.476 in [19]; -0.446 in [20]. For the same compound, the z-score in test [2] was -0.365. Besides, the composite Z-score in [12] was 0.396 (inactive).
In the case of `CCCc1cc2c(n1Cc1cccc(Cl)c1)C(C)C1CN(C(=O)c3ccccc3)C(C)(C(=O)OC)C21` (stereo unspecified), the composite z-score is 0.226 in test [1]; -0.587 in test [3]; 2.18 in test [4]; 1.37 in [5]; -0.0445 in test [6]; 0.261 in [7]. The composite z-score in test [8] came out at 1.71; in test [9], 2.22; in [10], 0.818; in test [11] it was 1.01; in [13], 0.0372; in [14] it was 0.0293. The composite z-score in [15] was 0.797; in [16], 2.68; in [17], 0.719; in test [18] it was 0.958; in [19], -1.94; in test [20], 0.298. Further, the z-score in test [2] was -2.24. Also, the composite Z-score in test [12] was -0.244 (inactive).
`CN1CCC(c2ccc(CO)cc2)=CC1C1CC1` (stereo unspecified): the composite z-score in test [1] is 0.0996; in [3], 0.163; in test [4] it was -0.257; in [5], -0.691; in test [6] it was -0.208; in test [7] it was -0.0474. Further, the composite z-score in [8] is -0.198; in test [9], -0.0443; in test [10], 0.0005; in test [11], -1.02; in test [13] it was 0.0357; in [14] it was -0.192. Also, the composite z-score in test [15] was -0.0046; in [16] it was -0.106; in [17], -0.334; in [18], -0.172; in [19], 0.0276; in [20] it was 0.28. Further, in [2], the z-score is -0.954. Also, in [12], the composite Z-score was -0.557 (inactive).
